Our source for the Potency and outcome values is PubChem BioAssay (Tox21).

A short description of assay [1]: qHTS assay to identify small molecule HDAC inhibitors (AID 1259364). Also: top concentration of the series differs between compounds; nearly all actives have a fitted effect of over 45% in size. The gist of the method: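 Endogenous HDAC class I/II activity was measured in wild-type HCT-116 cells by HDAC-Glo luminescence after 2 h compound treatment.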
A short description of assay [2]: qHTS assay to identify small molecule HDAC inhibitors - cell viability counter screen (AID 1259365). Also: series mostly up to about 92 µM; nearly all actives have a fitted effect of over 50% in size. The gist of the method:
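Luminescence from CellTiter-Glo, developed 30min at room temperature, reports viability of wild-type HCT-116 cells treated 2hr with compounds at 37 C and 5% CO2 after overnight plating.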

The nature of assay [3]: qHTS assay to identify small molecule agonists of the sonic hedgehog signaling (Shh) pathway - cell viability counter screen (AID 1259366). Also: nearly all actives have a fitted effect of over 50% in size. Also: potency is read from the fitted curve at half-maximal effect. The method, boiled down: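 Cytotoxicity counter screen run in the same wells as the Shh reporter assay. NIH/3T3 cells carrying a Gli1 response element–driven luciferase were treated with DMSO-dissolved compounds for 24hr, and live-cell protease activity was measured with CellTiter-Fluor.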

The nature of assay [4]: qHTS assay to identify small molecule antagonists of the sonic hedgehog signaling (Shh) pathway - cell viability counter screen (AID 1259367). Also: nearly all actives have a fitted effect of over 55% in size. Also: potency is read from the fitted curve at half-maximal effect. The method, boiled down: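 After a 4 hr settling period, 3T3 Gli1-Luc cells were treated with DMSO-dissolved chemicals and conditioned medium, kept 24 hr at 37C in 5% CO2, and assayed for viability by CellTiter-Fluor fluorescence following 1 hr reagent incubation.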
On the technique in general: Quantitative high-throughput screening tests each substance at several concentrations.

A short description of assay [5]: qHTS assay to identify small molecule agonists of the sonic hedgehog signaling (Shh) pathway (AID 1259368; calls by dose curve;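 also: NIH/3T3-derived 3T3Gli1-Luc cells carrying a stable Gli1-driven firefly luciferase reporter; series mostly up to about 92 µM; nearly all actives have a fitted effect of over 15% in size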). The gist of the method:
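Luminescent signal was taken as a measure of Gli1-controlled luciferase expression in stably transfected NIH/3T3-derived cells that had been treated for 24 hr with compounds delivered in DMSO.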

Assay [6] is described as follows: qHTS assay to identify small molecule antagonists of the sonic hedgehog signaling (Shh) pathway (AID 1259369; calls by dose curve; also: nearly all actives have a fitted effect of over 45% in size). The gist of the method:
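Screening used 3T3Gli1-Luc cells at 2,000 per well, compounds delivered in DMSO, and conditioned medium as agonist stimulus; plates incubated 24hr at 37 C and 5% CO2 before a 30min luciferase step.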

The target in assay [7] is Estrogen receptor beta (Homo sapiens) (UniProt Q92731). The experiment in a line: qHTS assay to identify small molecule agonists of the estrogen receptor beta (ER-beta) signaling pathway (AID 1259377; active = well fitted activation curve with a large enough effect in the signal ratio in the repeat runs, not every such curve was filed as active; the % refers to the signal ratio). The gist of the method: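 HEK293T ER-beta-UAS-bla; 2% charcoal-stripped FBS; cells pre-incubated 6 hr, compound 16 hr, 37C/5% CO2; LiveBLAzer B/G FRET substrate 2 h RT; fluorescence intensity read.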

Assay [8] has the same target. The experiment in a line: qHTS assay to identify small molecule antagonists of the estrogen receptor beta (ER-beta) signaling pathway (AID 1259378; active = well fitted inhibition curve with a large enough effect in the signal ratio in the repeat runs, not every such curve was filed as active; the % refers to the signal ratio). The gist of the method:
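ER-beta-UAS-bla HEK293T (GripTite) cells in 2% charcoal-stripped FBS medium were preincubated 6 hr at 37C, dosed with compound, then stimulated with 1 nM E2 (final) for 16 hr; beta-lactamase reporter read by B/G FRET fluorescence after 2 hr substrate loading.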

Assay [9] is described as follows: qHTS assay to identify small molecule agonists of the androgen receptor (AR) signaling pathway in the presence of an antagonist - cell viability counter screen (AID 1259379).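 Also: MDA-kb2 human breast cancer cells carrying an MMTV luciferase reporter; series mostly up to about 92 µM; nearly all actives have a fitted effect of over 25% in size.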 The method, boiled down:
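In MDA-kb2 cells (human breast carcinoma, MMTV-luciferase), compounds at 15 concentrations plus 3.0uM nilutamide; 16 hr, 37C, 0% CO2; CellTiter-Fluor fluorescence read for viability.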

Assay [10] in a line: qHTS assay to identify small molecule antagonists of the estrogen receptor beta (ER-beta) signaling pathway - cell viability counter screen (AID 1259382). Also: series mostly up to about 92 µM; nearly all actives have a fitted effect of over 55% in size. The gist of the method:
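Tox21 10K library tested in qHTS format on ER-beta-bla HEK293T cells stimulated with 1nM E2; 16 hr treatment at 37C. Same-well CellTiter-Glo luminescence served as the cell viability measure.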

Assay [11] can be described thus: qHTS assay to identify small molecule agonists or antagonists of the thyroid stimulating hormone receptor (TSHR) signaling pathway - wild type cell line counter screen (AID 1259384; calls by dose curve). The method, boiled down: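 Wild-type HEK293 cells were plated 18 h at 37 C/5% CO2, pin-dosed with compound plus Ro20-1724 medium, held 30 min at room temperature, then given cAMP-d2 and anti-cAMP-cryptate; fluorescence was read after 1 h. Fifteen concentrations, triplicate.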

Assay [12] addresses Thyrotropin receptor (Homo sapiens) (UniProt P16473). The experiment in a line: qHTS assay to identify small molecule antagonists of the thyroid stimulating hormone receptor (TSHR) signaling pathway (AID 1259385; calls by dose curve; also: nearly all actives have a fitted effect of over 20% in size). The method, boiled down:
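TSHR-HEK293 cells were plated and held 18 h at 37C/5% CO2, then given compound plus Ro20-1724 and stimulated with TSH at 1.5 ng/mL final. After 30 min at room temperature, cAMP was detected with cAMP-d2/anti-cAMP-cryptate (1 h) by fluorescence.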

Assay [13] in a line: qHTS assay to identify small molecule agonists of the estrogen receptor alpha (ER-alpha) signaling pathway in the presence of an antagonist - cell viability counter screen (AID 1259386).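 Also: series mostly up to about 92 µM; cells exposed to compounds for 22 h at 37 °C before the viability read; nearly all actives have a fitted effect of over 30% in size.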 The gist of the method: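 Fluorescent CellTiter-Fluor viability signal from VM7Luc4E2 cells, with the reagent added during the final hour of a 22hr compound exposure at 37C in the presence of 10.0nM ICI-182,780.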

For assay [14], the target named is Progesterone receptor (Homo sapiens) (UniProt P06401). Briefly: qHTS assay to identify small molecule agonists of the progesterone receptor (PR) signaling pathway (AID 1346784; calls by dose curve; also: nearly all actives have a fitted effect of over 30% in size). The method, boiled down:
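Beta-lactamase reporter read-out: after 16 hr compound treatment at 37C and a further 2 hr at room temperature with LiveBLAzer B/G FRET substrate, fluorescence was measured in PR-UAS-bla HEK 293T cells grown in 2% charcoal-stripped serum.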

Assay [15] has the same target. The experiment in a line: qHTS assay to identify small molecule antagonists of the progesterone receptor (PR) signaling pathway (AID 1346795; active = well fitted inhibition curve with a large enough effect in the signal ratio in the repeat runs, not every such curve was filed as active; the % refers to the signal ratio). The method, boiled down: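 Read-out is fluorescence from the LiveBLAzer B/G FRET substrate, cleaved by a UAS-controlled beta-lactamase in PR-UAS-bla HEK293T cells after 16 hr exposure to compound plus 1 nM promegestone (final), followed by 2 hr at room temperature.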

The nature of assay [16]: qHTS assay to identify small molecule antagonists of the progesterone receptor (PR) signaling pathway - cell viability counter screen (AID 1346798). Also: series mostly up to about 92 µM; nearly all actives have a fitted effect of over 50% in size. The method, boiled down: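 HEK293T PR-UAS-bla, 2% charcoal-stripped FBS; 4 hr pre-plate; cpd + R5020, 16 h 37C; LiveBLAzer read first; then CellTiter-Glo 30 min RT, luminescence.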
Assay [17] in a line: qHTS assay to identify small molecule agonists of the estrogen receptor beta (ER-beta) signaling pathway - cell viability counter screen (AID 1259380). Also: nearly all actives have a fitted effect of over 30% in size. The method, boiled down:
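Viability of ER-beta-UAS-bla HEK293T cells was determined by CellTiter-Glo luminescence following 16 hr treatment with test compounds at 37C.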

In assay [18] the target is Estrogen receptor (Homo sapiens) (UniProt P03372). The experiment in a line: qHTS assay to identify small molecule agonists of the estrogen receptor alpha (ER-alpha) signaling pathway in the presence of an antagonist (AID 1259383; calls by dose curve; also: top concentration of the series differs between compounds; nearly all actives have a fitted effect of over 15% in size). The gist of the method:
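In VM7Luc4E2 cells, 4,000 per well, compounds at 15 concentrations were co-incubated 22hr at 37C with 10.0nM final ICI-182,780. Luminescence from the stably transfected 4×ERE-luciferase reporter was recorded 30min after ONE-Glo addition.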

For assay [19], the target named is Androgen receptor (Homo sapiens) (UniProt P10275). Briefly: qHTS assay to identify small molecule agonists of the androgen receptor (AR) signaling pathway in the presence of an antagonist (AID 1259381; calls by dose curve; also: nearly all actives have a fitted effect of over 15% in size). The gist of the method: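 Here, 15-concentration compound series were pin-transferred onto MDA-kb2 MMTV-luciferase cells already dosed with nilutamide (3.0uM final). After 16hr at 37C, ONE-Glo was added and luminescence read 30min later at room temperature.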

Inconclusive results are not listed. Some structures have more than one record in an assay (separate samples or runs), and their calls can disagree. The source made the active and inactive calls. Unless noted, calls follow the shape of the dose curve; as a rule, active = well fitted curve in the direction sought with a large enough effect in the repeat runs; inconclusive = weak or mixed curves; inactive = no such curve, though single readings can be large; an effect the other way counts as inactive or inconclusive.

Sequence of Estrogen receptor (Homo sapiens) (P03372 whole entry, looked up): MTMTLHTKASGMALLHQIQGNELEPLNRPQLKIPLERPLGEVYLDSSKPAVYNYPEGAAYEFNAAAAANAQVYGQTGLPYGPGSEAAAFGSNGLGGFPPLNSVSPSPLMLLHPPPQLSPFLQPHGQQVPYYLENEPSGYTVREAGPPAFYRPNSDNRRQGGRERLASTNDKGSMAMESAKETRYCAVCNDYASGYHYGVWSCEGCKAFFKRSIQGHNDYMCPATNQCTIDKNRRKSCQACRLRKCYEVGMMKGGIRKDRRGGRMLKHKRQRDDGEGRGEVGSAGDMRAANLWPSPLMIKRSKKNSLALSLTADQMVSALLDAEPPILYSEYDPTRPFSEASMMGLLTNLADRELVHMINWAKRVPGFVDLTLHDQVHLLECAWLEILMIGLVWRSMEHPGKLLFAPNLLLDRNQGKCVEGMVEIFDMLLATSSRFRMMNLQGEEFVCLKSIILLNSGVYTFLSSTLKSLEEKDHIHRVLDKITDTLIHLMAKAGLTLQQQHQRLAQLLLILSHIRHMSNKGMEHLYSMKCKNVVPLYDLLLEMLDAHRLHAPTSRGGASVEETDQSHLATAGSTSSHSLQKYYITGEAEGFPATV
Sequence of Thyrotropin receptor (Homo sapiens) (P16473 whole entry, looked up): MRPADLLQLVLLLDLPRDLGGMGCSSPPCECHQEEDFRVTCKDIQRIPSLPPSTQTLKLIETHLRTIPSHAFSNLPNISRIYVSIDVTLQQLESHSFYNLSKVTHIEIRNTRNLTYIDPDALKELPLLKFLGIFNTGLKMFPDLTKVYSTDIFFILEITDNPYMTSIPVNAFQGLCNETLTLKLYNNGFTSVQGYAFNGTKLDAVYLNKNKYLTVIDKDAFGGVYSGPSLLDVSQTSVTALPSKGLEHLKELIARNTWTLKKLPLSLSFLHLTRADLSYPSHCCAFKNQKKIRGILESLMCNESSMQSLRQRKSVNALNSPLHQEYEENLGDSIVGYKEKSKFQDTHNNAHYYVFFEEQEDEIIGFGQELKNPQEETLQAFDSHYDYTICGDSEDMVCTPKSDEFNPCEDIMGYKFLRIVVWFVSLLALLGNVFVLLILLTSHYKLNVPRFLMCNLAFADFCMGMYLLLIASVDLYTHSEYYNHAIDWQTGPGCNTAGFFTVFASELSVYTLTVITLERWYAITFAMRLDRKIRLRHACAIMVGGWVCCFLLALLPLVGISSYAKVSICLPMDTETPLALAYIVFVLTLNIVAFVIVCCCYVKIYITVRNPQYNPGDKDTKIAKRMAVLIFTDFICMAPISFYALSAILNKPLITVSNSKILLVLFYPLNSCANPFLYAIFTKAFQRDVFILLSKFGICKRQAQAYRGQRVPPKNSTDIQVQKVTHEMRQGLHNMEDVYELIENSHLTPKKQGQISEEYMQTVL
Sequence of Progesterone receptor (Homo sapiens) (P06401 whole entry, looked up): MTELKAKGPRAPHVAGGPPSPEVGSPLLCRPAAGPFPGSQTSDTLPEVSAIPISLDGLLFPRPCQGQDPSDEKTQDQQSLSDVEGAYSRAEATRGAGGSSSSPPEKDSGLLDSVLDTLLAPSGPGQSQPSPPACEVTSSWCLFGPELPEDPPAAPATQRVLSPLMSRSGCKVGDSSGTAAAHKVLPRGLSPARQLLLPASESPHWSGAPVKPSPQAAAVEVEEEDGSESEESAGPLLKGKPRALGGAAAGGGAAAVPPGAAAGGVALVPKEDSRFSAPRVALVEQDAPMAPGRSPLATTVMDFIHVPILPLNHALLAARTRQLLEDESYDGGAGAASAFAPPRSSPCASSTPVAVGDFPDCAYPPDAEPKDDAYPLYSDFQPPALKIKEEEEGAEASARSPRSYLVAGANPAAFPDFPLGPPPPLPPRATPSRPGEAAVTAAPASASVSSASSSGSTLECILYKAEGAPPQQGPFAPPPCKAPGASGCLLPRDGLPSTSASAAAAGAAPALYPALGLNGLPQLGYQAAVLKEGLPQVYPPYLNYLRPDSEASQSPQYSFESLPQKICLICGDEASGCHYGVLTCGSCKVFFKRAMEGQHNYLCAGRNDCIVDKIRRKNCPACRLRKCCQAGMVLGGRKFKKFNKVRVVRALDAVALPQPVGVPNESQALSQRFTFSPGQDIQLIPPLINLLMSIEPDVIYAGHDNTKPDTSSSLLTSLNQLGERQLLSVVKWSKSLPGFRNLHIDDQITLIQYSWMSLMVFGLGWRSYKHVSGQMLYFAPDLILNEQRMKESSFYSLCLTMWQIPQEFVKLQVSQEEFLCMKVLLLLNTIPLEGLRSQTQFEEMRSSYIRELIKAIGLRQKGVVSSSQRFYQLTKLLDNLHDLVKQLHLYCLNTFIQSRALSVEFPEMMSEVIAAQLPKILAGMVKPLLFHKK
Sequence of Estrogen receptor beta (Homo sapiens) (Q92731 whole entry, looked up): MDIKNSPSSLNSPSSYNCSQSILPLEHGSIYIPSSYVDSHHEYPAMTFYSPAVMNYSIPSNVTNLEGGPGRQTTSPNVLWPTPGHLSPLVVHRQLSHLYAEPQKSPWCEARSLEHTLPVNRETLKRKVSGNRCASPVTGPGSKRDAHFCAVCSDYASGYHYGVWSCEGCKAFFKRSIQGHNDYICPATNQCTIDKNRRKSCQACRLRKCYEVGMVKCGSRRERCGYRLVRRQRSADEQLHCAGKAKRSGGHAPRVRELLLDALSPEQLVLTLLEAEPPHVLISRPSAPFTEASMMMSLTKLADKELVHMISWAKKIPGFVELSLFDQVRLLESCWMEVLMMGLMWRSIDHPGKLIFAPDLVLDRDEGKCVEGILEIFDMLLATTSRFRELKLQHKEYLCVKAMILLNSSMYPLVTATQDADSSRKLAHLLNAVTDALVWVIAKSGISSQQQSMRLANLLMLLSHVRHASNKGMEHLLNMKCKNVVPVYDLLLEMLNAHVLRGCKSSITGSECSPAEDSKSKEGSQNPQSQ
Sequence of Androgen receptor (Homo sapiens) (P10275 whole entry, looked up): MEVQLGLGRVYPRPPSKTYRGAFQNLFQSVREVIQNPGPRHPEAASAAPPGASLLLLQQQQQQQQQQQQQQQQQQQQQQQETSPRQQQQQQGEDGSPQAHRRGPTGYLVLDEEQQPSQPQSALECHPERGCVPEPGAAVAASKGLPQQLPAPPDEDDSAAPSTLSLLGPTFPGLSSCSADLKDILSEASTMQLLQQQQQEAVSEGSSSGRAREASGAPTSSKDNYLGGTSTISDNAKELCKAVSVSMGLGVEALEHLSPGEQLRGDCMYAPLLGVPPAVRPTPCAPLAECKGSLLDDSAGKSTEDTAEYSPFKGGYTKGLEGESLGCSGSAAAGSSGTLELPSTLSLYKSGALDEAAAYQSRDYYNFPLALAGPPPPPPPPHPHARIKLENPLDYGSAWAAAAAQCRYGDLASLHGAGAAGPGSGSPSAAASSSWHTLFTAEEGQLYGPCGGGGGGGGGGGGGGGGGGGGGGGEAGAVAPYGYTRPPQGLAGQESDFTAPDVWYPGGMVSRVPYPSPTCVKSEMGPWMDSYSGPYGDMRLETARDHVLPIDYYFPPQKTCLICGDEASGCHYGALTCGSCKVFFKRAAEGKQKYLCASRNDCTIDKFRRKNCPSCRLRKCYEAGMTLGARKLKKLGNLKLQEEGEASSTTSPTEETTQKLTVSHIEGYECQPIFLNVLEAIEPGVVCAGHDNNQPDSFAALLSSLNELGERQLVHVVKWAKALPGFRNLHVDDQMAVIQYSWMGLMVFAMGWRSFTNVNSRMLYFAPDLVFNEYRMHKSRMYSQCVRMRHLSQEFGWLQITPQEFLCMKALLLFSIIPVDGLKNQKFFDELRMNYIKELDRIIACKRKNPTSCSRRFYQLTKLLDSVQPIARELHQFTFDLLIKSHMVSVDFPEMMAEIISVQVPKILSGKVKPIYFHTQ

Turning to `CCCCC(CC)CO` (stereo not drawn), the Potency entry in assay [1], in assay [3], in [4], in [6], in assay [7] and in [8] was “inactive” each time. The Potency result in assay [9], in assay [10], in [12], in assay [13], in [14] and in assay [15] was “inactive” in each case. Also, in assay [16], the Potency result is “inactive”. Besides, the compound was called inactive in assay [2], in assay [5] and in assay [11].
For `C=CCOC(=O)c1ccccc1C(=O)OCC=C`, the Potency entry in assay [1], in assay [3], in [4], in [6], in assay [9] and in assay [17] was “inactive” in each case. The Potency entry in assay [10], in assay [12], in assay [13], in assay [14], in [15] and in assay [16] was “inactive” throughout. Moreover, the outcome in assay [2], in assay [5] and in assay [11] was inactive.
With `CCCCCC1=CCCC1=O`, the Potency entry in assay [1], in [3], in [4], in assay [6], in [7] and in [8] was “inactive” each time. Also, the Potency entry in assay [9], in [17], in [10], in [18], in assay [12] and in assay [13] was “inactive” each time. For the same compound, the Potency entry in assay [14], in assay [15] and in [16] was “inactive” in each case. The result in [2] and in [5] was inactive.
For the compound `CSCCC=O`, the Potency entry in assay [1], in assay [3], in [4], in [6], in assay [7] and in assay [8] was “inactive” each time. The Potency entry in assay [9], in assay [17], in [10], in assay [13], in [14] and in [15] was “inactive” in each case. The Potency entry in assay [16] is “inactive”. The result in assay [2] and in assay [5] was inactive.
Consider `CCC(O)OCCCOC` (stereo not drawn), for which the Potency result in assay [1], in assay [6], in [7], in [8], in assay [9] and in [10] was “inactive” throughout. In addition, the Potency result in assay [12], in assay [13], in [14], in assay [15] and in assay [16] was “inactive” each time. Further, the compound was classed as inactive in assay [2], in assay [5] and in [11]. Besides, the Potency is 22.2 µM (active) and inactive in [3]; 28 µM (active) and inactive in [4].
Regarding `CCCCCCCCCCCCS`, the Potency entry in assay [1], in [3], in assay [4], in assay [6], in assay [7] and in [8] was “inactive” throughout. For the same compound, the Potency result in [9], in [10], in [12], in [13], in [14] and in assay [15] was “inactive” in each case. Also, the Potency result in assay [16] is “inactive”. Moreover, the outcome in assay [2] and in assay [5] was inactive.
On to `O=C=NCCCCCCN=C=O`, for which the Potency result in assay [1], in [3], in assay [4], in [6], in assay [7] and in assay [8] was “inactive” each time. Moreover, the Potency entry in assay [9], in [17], in [10], in assay [18], in [12] and in assay [13] was “inactive” each time. For the same compound, the Potency result in assay [14], in [15] and in assay [16] was “inactive” each time. For the same compound, the outcome in assay [2] and in assay [5] was inactive.
For the compound `O=C(O)c1ccc2c(c1)C(=O)OC2=O`, the Potency result in [1], in assay [3], in [4], in [6], in assay [7] and in [8] was “inactive” each time. Also, the Potency result in assay [9], in [19], in [10], in assay [18], in assay [12] and in assay [13] was “inactive” each time. Besides, the Potency result in assay [14], in [15] and in assay [16] was “inactive” in each case. Further, the result in assay [2] and in [5] was inactive.
